# Experimental data as given in PubChem BioAssay AID1259343 (VanderVen Lab, College of Veterinary Medicine, Cornell …, 2017).
# The campaign covered roughly 6,200 compounds. About 2,900 (47%) were called active. So high a share suggests a set chosen from earlier hits. Some of the results follow. Values without a mark were called inactive. No stated cut-off is given here; in the data, active means inhibition above about 50%; inactive means the rest.
# Test: Mycobacterium tuberculosis growth inhibition, primary screen (AID 1259343)
# Settings: inhibition: at 10 µM, stronger effect = higher value; outcome: 10 uM
row,Structure (SMILES),inhibition
1,O=C1NC(=O)C(=Cc2ccc(F)cc2)S1,-10.1%
2,CSc1ccc(-c2csc(N)n2)cc1,8.66%
3,CCCC(C)NC(=O)CSc1nnc(-c2ccc(Cl)cc2)o1 (stereo unspecified),95.8% (active)
4,O=C1/C(=C/c2cccs2)C(c2cccs2)Oc2ccccc21 (stereo unspecified),33%
5,CCC/C=C/c1ccc(NC(C)=O)nc1,92.5% (active)
6,O=c1[nH]c2cc(Cl)c(Br)cc2o1,81.6% (active)
7,NC(COCc1ccccc1)c1csc(Nc2cc(Oc3ccccc3)ncn2)n1 (stereo unspecified),76.8% (active)
8,Cc1nnc(SCc2ccc(C(=O)NCc3ccncc3)cc2)n1-c1ccc(F)cc1,-8.13%
9,Cc1oc(-c2ccc3ccccc3c2)nc1CN1CCN(C(=O)c2ccco2)CC1,78.8% (active)
10,Cn1ncc(NCc2ccc(-c3ccc4c(c3)CCO4)cc2)c(Cl)c1=O,68.8% (active)
11,CCc1ccc(Nc2nnc(SCC(N)=O)s2)cc1,36.7%
12,Nc1ncc(Br)cc1S(=O)(=O)N1CCCCC1,77.9% (active)
13,COc1ccc(N(C)S(=O)(=O)c2ccc(OC)c(N3CCN(C(=O)C4CCC4)CC3)c2)cc1,-12.6%
14,CC1CC1c1ccc(/C=C2/SC(N)=NC2=O)o1 (stereo unspecified),5.99%
15,O=C(C=Cc1cccs1)c1cccs1,15.1%
16,CCOc1ccc(N=C2NC(=O)C(CC(=O)c3ccccc3)S2)cc1 (stereo unspecified),54.9% (active)
17,Cc1cccc2nc(-c3ccc(C(C)(C)C)cc3)c(NC(C)(C)C)n12,73.6% (active)
18,CNC(=S)Nc1ccc(Oc2ccc(NC(=S)NC)cc2)cc1,79.6% (active)
19,Cn1ncc2c(N3CCC(OCc4cccnc4)CC3)nc(C(C)(C)C)nc21,85.9% (active)
20,OCCNc1nc(-c2ccccc2)c2cc(Br)ccc2n1,3.07%
21,c1coc(-c2nnc(SCc3nnc(-c4cccs4)o3)o2)c1,-25.9%
22,CNC(Cc1ccc(Br)cc1)Cc1ccc(Br)cc1,68.1% (active)
23,CN(Cc1cccc(C(F)(F)F)c1)C(=O)c1cn(Cc2ccccc2Cl)nn1,20.9%
24,C=CCN(CC=C)C(=O)CSc1nc(N)cc(=O)[nH]1,-27.6%
25,CCc1ccc(NC(=O)COc2ccc(Br)cn2)cc1,-1.65%
26,O=C(Nc1ccc(Oc2ccccc2F)cc1)C1CCN(C(=O)C#Cc2ccccc2)CC1,89.6% (active)

row,Structure (SMILES),inhibition
1,O=c1c(Cl)c(Cl)cnn1-c1ccc(N2CCOC(c3ccccc3)C2)c(Cl)c1 (stereo unspecified),16.1%
2,O=C(NC(=S)NCc1ccccc1)C1CCCCC1,-4.74%
3,COc1ccc(CC(=O)N2CCC(c3nc(-c4ccc(F)c(F)c4)no3)CC2)cc1,51.3% (active)
4,O=C(CSc1ncnc2c1oc1ccccc12)Nc1ccc2c(c1)OCO2,47.2%
5,CC(C)(C)C(=O)COC(=O)CNC(=O)c1ccccc1,93.8% (active)
6,C=CCSc1nnc2c3ccccc3n(CC=C)c2n1,28.1%
7,O=C(NCCc1ccc(Cl)s1)c1ccc(Cl)o1,79.6% (active)
8,Cc1ccc2nc(-c3ccc(NS(C)(=O)=O)cc3)sc2c1,29.5%
9,C1=CC(c2ccc(C=NNc3nc4ccccc4s3)s2)CC1 (stereo unspecified),99.1% (active)
10,O=C(NCC1CC1)c1csc(N2CCN(Cc3ccc(Cl)cc3)C2=O)n1,33.3%
11,COc1ccc(CN(C)C(=O)NCC2Cc3ccccc3O2)cc1 (stereo unspecified),-43.1%
12,CN(C)[C@@H]1C(=O)C(C(N)=O)=C(O)[C@@]2(O)C(=O)C3=C(O)c4c(O)cccc4[C@@](C)(O)[C@H]3C[C@@H]12,60.8% (active)
13,Cc1ccc(-c2nc(SCc3ncc(C(C)C)o3)n[nH]2)cc1,11.4%
14,Oc1ccc(C=NNc2ncnc3scc(-c4ccccc4)c23)c(O)c1,12.7%
15,COc1ccc(-c2nc(Nc3ccc(Cl)nc3)sc2C)cc1,25.9%
16,FC(F)(F)c1ccc2c(c1)n(Cc1ccc(Cl)c(Cl)c1)c1[n+]2CCCCC1,10.6%
17,COc1cc(/C=C/c2ncc(C(=O)O)s2)cc(Cl)c1OC,80.2% (active)
18,CCN1C(=Cc2cc(C)[n+](C3CCCCC3)c(C)c2)Sc2ccccc21,-19.4%
19,CC(O)c1cnc(-c2ccc(Br)cc2)s1 (stereo unspecified),35.9%
20,Cc1cccc(N/C=c2\c(C)c(C#N)c3nc4ccccc4n3c2=O)c1,-34.9%
21,CCCCCOc1ncnc2c1sc1nc3c(cc12)COC(C)(C)C3,51% (active)
22,O=C(CCl)N1CCN(c2cccc(Cl)c2)CC1,79.1% (active)
23,Cc1ccc(C(=O)C(C#N)C(=O)C2CCCC(C(F)(F)F)C2)s1 (stereo unspecified),101% (active)
24,COc1ccc(C[C@H](N)C(=O)N[C@@H]2[C@@H](CO)OC(n3cnc4c(N(C)C)ncnc43)[C@@H]2O)cc1 (stereo partly specified),66.6% (active)
25,S=c1[nH]c(-c2ccccc2)c(-c2ccccc2)[nH]1,18.6%
